Measured values from PubChem BioAssay (EPA / NIEHS).
Records with an inconclusive call do not appear. Calls of active or inactive are those of the source. How the source made its calls, unless noted: active means hit-call score of the fitted dose curve at least 0.9, where 1 is the maximum; inactive means score below 0.9.

Columns and labels:
[1] = biological target: Retinoic acid receptor RXR-alpha (Homo sapiens) (UniProt P19793); experiment: ATG_RXRa_TRANS: Attagene TRANS-FACTORIAL HepG2 Assay for human Retinoid X Receptor alpha (RXRa) (AID 2283012; active means hit-call score of the fitted dose curve at least 0.9, where 1 is the maximum)
Summary of the method: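 Transient transfection of human HepG2 with multiple GAL4-UAS reporter constructs; 24 h compound exposure; total RNA isolated, reverse-transcribed, PCR-amplified, 6-FAM labelled, HpaI-cut, resolved by capillary electrophoresis. Positive-direction fit versus DMSO.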

[2] = biological target: human Retinoid X Receptor beta (RXRb), RXRB (gene 6257) (UniProt P28702); experiment: ATG_RXRb_TRANS: Attagene TRANS-FACTORIAL HepG2 Assay for human Retinoid X Receptor beta (RXRb) (AID 2283013; active means hit-call score of the fitted dose curve at least 0.9, where 1 is the maximum)
Summary of the method: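 Transfect HepG2 with GAL4-UAS multi-reporter constructs (chimeric NR-Gal4, TRANS format); dose compound 24 h; isolate RNA, RT-PCR, FAM primer extension, HpaI digest; quantify by capillary electrophoresis; positive direction vs DMSO.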

[3] = biological target: human Thyroid Receptor alpha (THRa1), THRA (gene 7067) (UniProt P10827); experiment: ATG_THRa1_TRANS: Attagene TRANS-FACTORIAL HepG2 Assay for human Thyroid Receptor alpha (THRa1) (AID 2283014; active means hit-call score of the fitted dose curve at least 0.9, where 1 is the maximum)
Summary of the method: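 HepG2 cells transiently transfected with multiplexed GAL4-UAS reporter units for exogenous chimeric THRa1-Gal4; reporter mRNA measured 24 h after dosing by RT-PCR, 6-FAM labelling, HpaI digestion and capillary electrophoresis. Gain-of-signal fitted versus DMSO baseline.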

[4] = read-out: E-selectin (Homo sapiens) (UniProt P16581); experiment: BSK_3C_Eselectin: BioMAP Diversity Plus: 3C Assay for Eselectin Biomarker Activity (AID 2283015); details: primary human endothelial cells (HUVEC); actives raise or lower the signal
Summary of the method: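 Primary human umbilical vein endothelial cells (3C system) were dosed with chemical and cell-surface E-selectin measured by ELISA 24 h later. Bidirectional curve fitting used DMSO as negative control and baseline.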

[5] = read-out: Interleukin-1 alpha (IL1a), IL1A (gene 3552); experiment: BSK_BE3C_IL1a: BioMAP Diversity Plus: BE3C Assay for Interleukin-1 alpha (IL1a) Biomarker Activity (AID 2283016); details: primary human bronchial epithelial cells; actives raise or lower the signal
Summary of the method: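 BE3C primary human bronchial epithelium; cpd 24 h; IL-1a by ELISA; bidirectional fit vs DMSO; parallel SRB (0.1% SRB, 10% TCA fix, 560 nm) for cytotoxicity.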

[6] = read-out: Monocyte Chemoattractant Protein-1 (MCP1), CCL2 (gene 6347); experiment: BSK_3C_MCP1: BioMAP Diversity Plus: 3C Assay for Monocyte Chemoattractant Protein-1 (MCP1) Biomarker Activity (AID 2283017); details: primary human endothelial cells (HUVEC); actives raise or lower the signal
Summary of the method: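 Primary human umbilical vein endothelial cells (3C system) were exposed to test chemical for 24 h, after which MCP-1 was quantified by ELISA. Activity was fitted bidirectionally against DMSO as negative control and baseline.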

[7] = read-out: Monocyte Chemoattractant Protein-1 (MCP1), CCL2 (gene 6347); experiment: BSK_4H_MCP1: BioMAP Diversity Plus: 4H Assay for Monocyte Chemoattractant Protein-1 (MCP1) Biomarker Activity (AID 2283018); details: primary human endothelial cells (HUVEC); actives raise or lower the signal
Summary of the method: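 ELISA read-out of MCP-1 from human vascular endothelial primary cells taken at 24 hours after compound exposure. Activity was fitted in both directions relative to DMSO, which served as negative control.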

[8] = read-out: Human Leukocyte Antigen - DR isotype (HLADR), HLA-DRA (gene 3122); experiment: BSK_3C_HLADR: BioMAP Diversity Plus: 3C Assay for Human Leukocyte Antigen - DR isotype (HLADR) Biomarker Activity (AID 2283019); details: primary human endothelial cells (HUVEC); actives raise or lower the signal
Summary of the method: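 Primary human umbilical vein endothelial cells (3C system) were dosed with compound and cell-surface HLA-DR was quantified by ELISA at 24 h. Activity was fitted bidirectionally against DMSO as negative control and baseline.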

[9] = read-out: Interleukin-8 (IL8), CXCL8 (gene 3576); experiment: BSK_3C_IL8: BioMAP Diversity Plus: 3C Assay for Interleukin-8 (IL8) Biomarker Activity (AID 2283020); details: primary human endothelial cells (HUVEC); actives raise or lower the signal
Summary of the method: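 ELISA read-out of IL-8 from human umbilical vein endothelium, measured 24 h after chemical dosing. Activity is expressed relative to DMSO negative control, with both increases and decreases fitted.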

[10] = read-out: Monokine induced gamma interferon (MIG), CXCL9 (gene 4283); experiment: BSK_3C_MIG: BioMAP Diversity Plus: 3C Assay for Monokine induced gamma interferon (MIG) Biomarker Activity (AID 2283021); details: primary human endothelial cells (HUVEC); actives raise or lower the signal
Summary of the method: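 Read-out is ELISA detection of MIG on human umbilical vein endothelial cells, taken 24 h after dosing. Gain or loss of signal was scored relative to DMSO controls using bidirectional curve fitting.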

[11] = BSK_3C_SRB: Viability Assessment in the BioMAP Diversity Plus: 3C Assay (AID 2283023); details: primary human endothelial cells (HUVEC);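 further: fitted both ways against DMSO so a hit may be signal rise or drop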
Summary of the method: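 Primary human umbilical vein endothelial cells in the 3C system were read 24 h after compound dosing. Total protein was stained with 0.1% sulforhodamine B after 10% TCA fixation and read at 560 nm, with bidirectional fitting against DMSO as baseline.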

[12] = read-out: Matrix Metallopeptidase 1 (MMP1), MMP1 (gene 4312); experiment: BSK_BE3C_MMP1: BioMAP Diversity Plus: BE3C Assay for Matrix Metallopeptidase 1 (MMP1) Biomarker Activity (AID 2283024); details: primary human bronchial epithelial cells; actives raise or lower the signal
Summary of the method: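 Human bronchial epithelial cells (BE3C system) exposed to compound for 24 h; MMP1 then quantified by ELISA. Activity was fitted in both directions relative to DMSO.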

[13] = BSK_3C_Vis: BioMAP Diversity Plus: 3C Assay for Morphology Visualization (AID 2283025); details: primary human endothelial cells (HUVEC);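 further: fitted both ways so gain or loss versus DMSO counts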;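 on AC50: light microscopy image of cell morphology used as background control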
Summary of the method: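 Chemicals were added to primary human umbilical vein endothelium, cells were incubated 24 h, and morphology was then visualized by light microscopy. Gain or loss of signal was fitted bidirectionally relative to DMSO.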

[14] = read-out: Pselectin, SELP (gene 6403); experiment: BSK_4H_Pselectin: BioMAP Diversity Plus: 4H Assay for Pselectin Biomarker Activity (AID 2283026); details: primary human endothelial cells (HUVEC); actives raise or lower the signal
Summary of the method: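 ELISA read-out of P-selectin on human umbilical vein endothelium after 24 h of dosing. Values derive from bidirectional fitting relative to DMSO. Parallel SRB protein staining flagged overt cytotoxicity.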

[15] = BSK_4H_SRB: Viability Assessment in the BioMAP Diversity Plus: 4H Assay (AID 2283027); details: primary human endothelial cells (HUVEC);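 further: cells exposed to compound for 24 h before staining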
Summary of the method: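 Human umbilical vein endothelial cells, 24 h after chemical dosing; total protein measured by 0.1% sulforhodamine B staining after 10% TCA fixation, read at 560 nm. Bidirectional fitting against DMSO.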

[16] = BSK_BE3C_SRB: Viability Assessment in the BioMAP Diversity Plus: BE3C Assay (AID 2283028); details: primary human bronchial epithelial cells
Summary of the method: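 Human primary bronchial epithelial cells were exposed to test chemicals for 24 h. Total protein in parallel cultures was then measured by staining with 0.1% sulforhodamine B after 10% TCA fixation, with absorbance read at 560 nm. Activity was fitted bidirectionally against DMSO.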

[17] = read-out: Thrombomodulin, THBD (gene 7056); experiment: BSK_3C_Thrombomodulin: BioMAP Diversity Plus: 3C Assay for Thrombomodulin Biomarker Activity (AID 2283029); details: primary human endothelial cells (HUVEC); actives raise or lower the signal
Summary of the method: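 Read-out is ELISA of thrombomodulin on human umbilical vein endothelium 24 h after chemical dosing. Gain or loss of signal is scored relative to DMSO. Overt cytotoxicity is checked in parallel cultures by sulforhodamine B staining.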

[18] = read-out: Urokinase-type plasminogen activator receptor (uPAR), PLAUR (gene 5329); experiment: BSK_4H_uPAR: BioMAP Diversity Plus: 4H Assay for Urokinase-type plasminogen activator receptor (uPAR) Biomarker Activity (AID 2283030); details: primary human endothelial cells (HUVEC); actives raise or lower the signal
Summary of the method: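 Primary human umbilical vein endothelial cells were exposed to chemical for 24 h before cell-surface uPAR was quantified by ELISA. Activity was fitted bidirectionally against the DMSO negative control baseline.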

[19] = biological target: human RAR-related Orphan Receptor gamma (RORg), RORC (gene 6097) (UniProt P51449); experiment: ATG_RORg_TRANS: Attagene TRANS-FACTORIAL HepG2 Assay for human RAR-related Orphan Receptor gamma (RORg) (AID 2283011; active means hit-call score of the fitted dose curve at least 0.9, where 1 is the maximum)
Summary of the method: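 Readout: reporter transcript induction (RT-PCR, fluorescent primer extension, capillary electrophoresis) after 24 h compound exposure of transiently transfected HepG2 cells carrying a RORg-Gal4 chimera and GAL4-UAS reporters; DMSO served as baseline, with increasing signal fitted.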

[20] = biological target: human Vitamin D Receptor (VDR), VDR (gene 7421) (UniProt P11473); experiment: ATG_VDR_TRANS: Attagene TRANS-FACTORIAL HepG2 Assay for human Vitamin D Receptor (VDR) (AID 2283022; active means hit-call score of the fitted dose curve at least 0.9, where 1 is the maximum)
Summary of the method: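 HepG2 cells were transiently transfected with multiple GAL4-UAS reporter units, so signal reflects exogenous chimeric receptor-Gal4 activity. After 24 h compound exposure, reporter mRNA was measured by RT-PCR, fluorescent labelling and capillary electrophoresis, fitted for gain of signal versus DMSO.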

Measured: AC50

Chain of E-selectin (Homo sapiens) (P16581 whole entry, looked up): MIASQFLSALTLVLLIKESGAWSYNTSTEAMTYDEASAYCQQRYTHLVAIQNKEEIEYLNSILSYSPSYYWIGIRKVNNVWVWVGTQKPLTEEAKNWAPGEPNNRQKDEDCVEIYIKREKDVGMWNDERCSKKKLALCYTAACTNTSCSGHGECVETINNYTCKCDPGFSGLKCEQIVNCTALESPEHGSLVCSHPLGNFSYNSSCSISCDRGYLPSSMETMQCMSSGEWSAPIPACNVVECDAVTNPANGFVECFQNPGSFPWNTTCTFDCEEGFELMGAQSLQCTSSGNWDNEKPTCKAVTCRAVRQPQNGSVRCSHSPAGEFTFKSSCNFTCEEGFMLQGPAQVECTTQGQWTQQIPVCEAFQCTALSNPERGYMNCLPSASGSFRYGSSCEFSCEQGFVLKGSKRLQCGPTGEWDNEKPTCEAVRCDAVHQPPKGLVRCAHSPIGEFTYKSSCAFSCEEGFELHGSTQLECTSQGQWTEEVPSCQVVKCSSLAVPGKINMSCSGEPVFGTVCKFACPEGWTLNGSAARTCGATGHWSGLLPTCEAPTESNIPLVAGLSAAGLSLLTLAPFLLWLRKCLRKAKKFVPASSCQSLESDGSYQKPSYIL
Chain of human Retinoid X Receptor beta (RXRb), RXRB (gene 6257) (P28702 whole entry, looked up, the tested form may be a part): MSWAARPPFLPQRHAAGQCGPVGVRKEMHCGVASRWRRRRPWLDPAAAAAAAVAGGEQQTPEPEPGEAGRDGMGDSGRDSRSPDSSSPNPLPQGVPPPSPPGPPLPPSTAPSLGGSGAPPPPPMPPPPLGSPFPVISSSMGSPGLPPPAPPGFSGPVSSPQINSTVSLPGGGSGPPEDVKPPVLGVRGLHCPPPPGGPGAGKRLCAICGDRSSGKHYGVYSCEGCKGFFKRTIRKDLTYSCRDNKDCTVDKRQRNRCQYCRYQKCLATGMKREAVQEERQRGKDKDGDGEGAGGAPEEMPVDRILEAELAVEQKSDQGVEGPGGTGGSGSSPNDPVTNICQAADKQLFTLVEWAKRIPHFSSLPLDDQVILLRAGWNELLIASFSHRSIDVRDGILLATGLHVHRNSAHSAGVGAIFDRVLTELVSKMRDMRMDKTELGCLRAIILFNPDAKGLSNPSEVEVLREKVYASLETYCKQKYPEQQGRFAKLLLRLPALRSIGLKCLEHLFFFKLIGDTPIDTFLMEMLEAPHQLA
Chain of Retinoic acid receptor RXR-alpha (Homo sapiens) (P19793 whole entry, looked up, the tested form may be a part): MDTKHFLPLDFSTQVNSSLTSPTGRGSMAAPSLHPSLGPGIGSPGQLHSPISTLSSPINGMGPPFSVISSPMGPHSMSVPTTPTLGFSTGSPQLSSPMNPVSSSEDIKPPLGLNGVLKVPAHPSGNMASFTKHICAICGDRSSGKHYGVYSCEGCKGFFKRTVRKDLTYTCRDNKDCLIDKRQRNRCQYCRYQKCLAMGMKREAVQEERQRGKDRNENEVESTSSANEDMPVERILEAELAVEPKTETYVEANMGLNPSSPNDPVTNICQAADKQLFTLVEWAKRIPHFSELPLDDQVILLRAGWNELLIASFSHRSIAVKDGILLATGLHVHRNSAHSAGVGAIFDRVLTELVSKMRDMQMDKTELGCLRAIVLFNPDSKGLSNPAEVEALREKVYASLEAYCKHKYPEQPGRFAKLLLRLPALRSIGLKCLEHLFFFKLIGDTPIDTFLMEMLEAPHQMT
Chain of human Thyroid Receptor alpha (THRa1), THRA (gene 7067) (P10827 whole entry, looked up, the tested form may be a part): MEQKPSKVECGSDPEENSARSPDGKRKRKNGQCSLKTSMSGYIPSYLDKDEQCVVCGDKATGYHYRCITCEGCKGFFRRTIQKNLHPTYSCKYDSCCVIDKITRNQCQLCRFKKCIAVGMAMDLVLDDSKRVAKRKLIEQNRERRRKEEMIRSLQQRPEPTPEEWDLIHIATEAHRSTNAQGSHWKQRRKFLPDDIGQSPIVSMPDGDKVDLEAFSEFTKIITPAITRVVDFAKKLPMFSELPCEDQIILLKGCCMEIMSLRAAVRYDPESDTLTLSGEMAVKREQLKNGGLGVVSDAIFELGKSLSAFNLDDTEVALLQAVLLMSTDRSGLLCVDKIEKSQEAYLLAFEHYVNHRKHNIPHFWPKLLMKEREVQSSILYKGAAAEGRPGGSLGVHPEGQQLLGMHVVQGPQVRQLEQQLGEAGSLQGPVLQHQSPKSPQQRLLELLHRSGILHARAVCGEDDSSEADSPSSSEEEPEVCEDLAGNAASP
Chain of human Vitamin D Receptor (VDR), VDR (gene 7421) (P11473 whole entry, looked up, the tested form may be a part): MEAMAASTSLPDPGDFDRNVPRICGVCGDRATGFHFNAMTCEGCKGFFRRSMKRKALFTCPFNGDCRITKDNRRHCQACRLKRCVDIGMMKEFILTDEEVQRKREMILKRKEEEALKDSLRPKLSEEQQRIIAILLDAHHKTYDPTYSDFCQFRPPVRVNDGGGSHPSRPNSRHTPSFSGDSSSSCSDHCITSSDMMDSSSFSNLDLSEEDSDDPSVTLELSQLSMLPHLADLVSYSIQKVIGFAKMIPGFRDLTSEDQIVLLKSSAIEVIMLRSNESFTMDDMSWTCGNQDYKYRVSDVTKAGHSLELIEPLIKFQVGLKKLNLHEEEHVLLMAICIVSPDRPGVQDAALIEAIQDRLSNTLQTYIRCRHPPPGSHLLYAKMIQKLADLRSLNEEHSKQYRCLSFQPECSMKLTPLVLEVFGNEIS
Chain of human RAR-related Orphan Receptor gamma (RORg), RORC (gene 6097) (P51449 whole entry, looked up, the tested form may be a part): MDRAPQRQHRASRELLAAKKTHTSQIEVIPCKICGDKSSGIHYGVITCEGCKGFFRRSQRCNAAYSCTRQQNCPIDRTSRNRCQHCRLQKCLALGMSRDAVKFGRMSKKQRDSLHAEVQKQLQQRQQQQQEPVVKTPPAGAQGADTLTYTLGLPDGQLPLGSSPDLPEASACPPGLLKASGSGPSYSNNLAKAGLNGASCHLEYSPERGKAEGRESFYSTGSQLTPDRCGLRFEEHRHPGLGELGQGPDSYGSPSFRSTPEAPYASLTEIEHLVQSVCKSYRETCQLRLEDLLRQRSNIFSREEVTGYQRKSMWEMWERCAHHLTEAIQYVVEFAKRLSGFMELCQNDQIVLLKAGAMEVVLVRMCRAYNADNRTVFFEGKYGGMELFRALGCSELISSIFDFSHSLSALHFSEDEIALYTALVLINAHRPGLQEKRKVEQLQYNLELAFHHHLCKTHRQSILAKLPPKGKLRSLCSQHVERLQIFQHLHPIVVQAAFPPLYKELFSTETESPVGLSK

ClCCOCCCl
not listed: [19] | [20]
inactive: all other assays above

CCCCCCCCCCCCCN1CC(C)OC(C)C1 (stereo not drawn)
active: [1] 26.4 µM | [2] 26.6 µM
not listed: [19] | [20]
inactive: all other assays above

Clc1ccc(Cl)c(Cl)c1
not listed: [1] | [2] | [3] | [10]
inactive: all other assays above

Cc1ccc([N+](=O)[O-])cc1
not listed: [19]
inactive: all other assays above

CNC(=O)Oc1cccc2c1OC(C)(C)C2
active: [2] 58.7 µM
not listed: [19]
inactive: all other assays above

C[C@]12C=CC3=C4CCC(=O)C=C4CC[C@H]3[C@@H]1CC[C@@H]2O
active: [4] 9.4 µM | [8] 20 µM | [11] 7.77 µM | [12] 10.2 µM | [13] 7.2 µM | [18] 16 µM
not listed: [10] | [14] | [19] | [20]
inactive: all other assays above

N#CC(Br)Br
not listed: [3] | [19] | [20]
inactive: all other assays above
